Key:
Assay in all cases: log2 ratio of Biotin-Ahx-Ub-VS probe labelling (fragment/DMSO); higher = less target engagement (more negative = stronger competition), active = hit call of the paper (q ≤ 0.05, log2 ratio ≤ -1)
Settings in all cases: compound concentration: 200 uM; treatment time: 3 h
[1] = target: T1, ALG13 (UniProt Q9NP73)
T1 sequence (whole entry): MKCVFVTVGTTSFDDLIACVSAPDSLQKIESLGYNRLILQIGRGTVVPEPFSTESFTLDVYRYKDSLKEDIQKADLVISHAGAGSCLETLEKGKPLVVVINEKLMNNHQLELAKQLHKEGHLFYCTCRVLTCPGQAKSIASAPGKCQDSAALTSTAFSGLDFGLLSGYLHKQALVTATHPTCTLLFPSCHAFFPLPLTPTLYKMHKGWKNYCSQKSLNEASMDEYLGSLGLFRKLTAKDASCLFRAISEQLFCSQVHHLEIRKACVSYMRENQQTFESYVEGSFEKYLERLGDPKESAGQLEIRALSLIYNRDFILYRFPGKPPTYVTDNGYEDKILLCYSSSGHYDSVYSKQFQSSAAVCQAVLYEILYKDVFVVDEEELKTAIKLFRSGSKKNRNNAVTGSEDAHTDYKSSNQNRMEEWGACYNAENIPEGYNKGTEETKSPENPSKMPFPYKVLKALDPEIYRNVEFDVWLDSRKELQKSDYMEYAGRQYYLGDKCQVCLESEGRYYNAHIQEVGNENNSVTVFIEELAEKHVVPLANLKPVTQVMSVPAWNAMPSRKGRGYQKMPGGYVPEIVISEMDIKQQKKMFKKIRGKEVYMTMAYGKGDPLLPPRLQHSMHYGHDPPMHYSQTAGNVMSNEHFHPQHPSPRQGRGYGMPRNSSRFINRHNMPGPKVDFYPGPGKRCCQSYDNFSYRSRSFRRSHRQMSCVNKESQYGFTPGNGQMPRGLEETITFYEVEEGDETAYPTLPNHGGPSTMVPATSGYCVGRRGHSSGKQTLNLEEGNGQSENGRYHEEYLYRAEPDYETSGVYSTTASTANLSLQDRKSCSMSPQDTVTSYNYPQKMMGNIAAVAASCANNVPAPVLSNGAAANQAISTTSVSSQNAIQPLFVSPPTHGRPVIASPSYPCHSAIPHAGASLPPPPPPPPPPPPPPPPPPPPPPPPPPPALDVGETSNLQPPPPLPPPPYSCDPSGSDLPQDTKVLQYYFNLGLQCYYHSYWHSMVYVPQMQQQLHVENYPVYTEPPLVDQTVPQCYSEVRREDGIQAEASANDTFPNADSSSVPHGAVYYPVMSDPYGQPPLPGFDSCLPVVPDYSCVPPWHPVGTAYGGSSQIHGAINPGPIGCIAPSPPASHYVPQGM
Method in brief: (§1)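 Lysate from HEK293T cells, 495 µg per sample in Tris/CHAPS/IGEPAL buffer with protease inhibitors, was treated for 3 h in triplicate with fragment at 200 µM or vehicle. Biotin-Ahx-Ub-VS was next added at 0.5 µM final for 1 h. The labelled DUBs were enriched with NeutrAvidin, digested with LysC and trypsin, and run by diaPASEF LC-MS/MS, with values given as average log2 fragment/vehicle ratios by unpaired t-test on global-median-normalised Spectronaut quantities of proteins with ≥2 unique peptides.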

[2] = target: ATXN3 (UniProt P54252)
Chain of ATXN3 (P54252 whole entry): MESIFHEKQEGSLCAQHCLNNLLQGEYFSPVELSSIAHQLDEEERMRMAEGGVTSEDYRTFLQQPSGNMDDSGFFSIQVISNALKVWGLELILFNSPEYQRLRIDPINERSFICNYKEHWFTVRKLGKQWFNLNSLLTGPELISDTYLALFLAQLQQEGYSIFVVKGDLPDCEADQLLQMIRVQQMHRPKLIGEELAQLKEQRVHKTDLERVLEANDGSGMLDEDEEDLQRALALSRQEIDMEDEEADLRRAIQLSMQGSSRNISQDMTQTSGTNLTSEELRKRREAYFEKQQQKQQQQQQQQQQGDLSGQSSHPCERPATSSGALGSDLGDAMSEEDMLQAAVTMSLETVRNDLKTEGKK
Method in brief: as §1

[3] = target: T2, BAP1 (UniProt Q92560)
T2 sequence (whole entry): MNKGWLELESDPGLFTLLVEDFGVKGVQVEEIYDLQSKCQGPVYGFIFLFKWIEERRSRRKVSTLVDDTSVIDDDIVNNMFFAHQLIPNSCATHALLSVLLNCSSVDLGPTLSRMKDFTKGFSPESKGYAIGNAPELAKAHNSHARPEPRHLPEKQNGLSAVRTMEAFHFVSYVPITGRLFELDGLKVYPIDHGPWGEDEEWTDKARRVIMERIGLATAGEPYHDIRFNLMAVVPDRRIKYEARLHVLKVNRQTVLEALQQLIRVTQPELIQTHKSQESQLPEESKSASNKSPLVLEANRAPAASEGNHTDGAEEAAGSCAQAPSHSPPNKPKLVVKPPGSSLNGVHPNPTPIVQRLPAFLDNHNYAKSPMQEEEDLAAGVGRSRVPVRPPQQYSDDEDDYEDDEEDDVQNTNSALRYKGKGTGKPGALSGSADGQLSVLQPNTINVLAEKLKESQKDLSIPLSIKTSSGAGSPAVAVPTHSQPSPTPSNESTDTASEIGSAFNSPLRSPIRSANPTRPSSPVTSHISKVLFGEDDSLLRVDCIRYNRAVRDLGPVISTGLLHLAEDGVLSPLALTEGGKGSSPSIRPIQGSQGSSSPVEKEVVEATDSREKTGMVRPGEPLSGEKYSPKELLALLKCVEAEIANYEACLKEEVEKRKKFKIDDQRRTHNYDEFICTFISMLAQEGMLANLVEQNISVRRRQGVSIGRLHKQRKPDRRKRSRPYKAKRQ
Method in brief: as §1

[4] = target: EIF3F (UniProt O00303)
Chain of EIF3F (O00303 whole entry): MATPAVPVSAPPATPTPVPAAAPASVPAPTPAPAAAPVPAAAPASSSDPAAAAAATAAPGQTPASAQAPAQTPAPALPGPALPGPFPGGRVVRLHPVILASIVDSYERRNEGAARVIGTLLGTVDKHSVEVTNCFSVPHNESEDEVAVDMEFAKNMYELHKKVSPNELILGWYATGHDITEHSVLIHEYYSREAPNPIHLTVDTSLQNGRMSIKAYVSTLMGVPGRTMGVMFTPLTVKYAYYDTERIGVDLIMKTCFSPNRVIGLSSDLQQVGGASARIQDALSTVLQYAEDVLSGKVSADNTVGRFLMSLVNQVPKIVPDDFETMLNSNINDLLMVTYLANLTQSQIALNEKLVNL
Method in brief: as §1

[5] = target: EIF3H (UniProt O15372)
Chain of EIF3H (O15372 whole entry): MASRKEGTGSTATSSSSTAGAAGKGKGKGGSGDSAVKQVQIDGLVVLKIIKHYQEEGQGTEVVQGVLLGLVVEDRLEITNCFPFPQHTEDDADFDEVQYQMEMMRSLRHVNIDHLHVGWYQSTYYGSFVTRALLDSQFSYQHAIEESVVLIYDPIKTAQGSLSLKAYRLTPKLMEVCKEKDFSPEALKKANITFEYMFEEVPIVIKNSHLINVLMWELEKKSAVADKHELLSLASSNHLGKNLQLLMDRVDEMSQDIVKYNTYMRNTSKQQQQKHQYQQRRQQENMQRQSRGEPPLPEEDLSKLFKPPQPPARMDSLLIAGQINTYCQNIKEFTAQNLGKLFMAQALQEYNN
Method in brief: as §1

[6] = target: T3, FAM105A (UniProt Q9NUU6)
T3 sequence (whole entry): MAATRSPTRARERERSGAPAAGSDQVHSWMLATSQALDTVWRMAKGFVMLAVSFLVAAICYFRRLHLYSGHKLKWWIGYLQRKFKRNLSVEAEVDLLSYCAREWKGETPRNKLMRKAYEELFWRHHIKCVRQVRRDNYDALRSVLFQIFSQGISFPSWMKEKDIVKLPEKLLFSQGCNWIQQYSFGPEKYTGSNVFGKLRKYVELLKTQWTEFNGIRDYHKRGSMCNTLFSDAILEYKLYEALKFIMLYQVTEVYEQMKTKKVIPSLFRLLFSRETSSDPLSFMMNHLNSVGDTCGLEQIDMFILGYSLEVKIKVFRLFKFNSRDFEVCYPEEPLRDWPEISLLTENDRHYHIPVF
Method in brief: as §1

[7] = target: OTUB1 (UniProt Q96FW1)
Chain of OTUB1 (Q96FW1 whole entry): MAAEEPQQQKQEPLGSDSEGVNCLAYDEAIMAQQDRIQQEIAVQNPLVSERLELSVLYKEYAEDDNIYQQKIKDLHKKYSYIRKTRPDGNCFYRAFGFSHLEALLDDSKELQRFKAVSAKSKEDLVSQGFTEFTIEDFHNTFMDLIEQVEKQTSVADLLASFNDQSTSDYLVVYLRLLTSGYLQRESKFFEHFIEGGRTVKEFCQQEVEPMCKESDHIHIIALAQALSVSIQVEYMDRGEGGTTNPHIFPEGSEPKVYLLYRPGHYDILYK
Method in brief: as §1

[8] = target: T4, OTUD4 (UniProt Q01804)
T4 sequence (whole entry): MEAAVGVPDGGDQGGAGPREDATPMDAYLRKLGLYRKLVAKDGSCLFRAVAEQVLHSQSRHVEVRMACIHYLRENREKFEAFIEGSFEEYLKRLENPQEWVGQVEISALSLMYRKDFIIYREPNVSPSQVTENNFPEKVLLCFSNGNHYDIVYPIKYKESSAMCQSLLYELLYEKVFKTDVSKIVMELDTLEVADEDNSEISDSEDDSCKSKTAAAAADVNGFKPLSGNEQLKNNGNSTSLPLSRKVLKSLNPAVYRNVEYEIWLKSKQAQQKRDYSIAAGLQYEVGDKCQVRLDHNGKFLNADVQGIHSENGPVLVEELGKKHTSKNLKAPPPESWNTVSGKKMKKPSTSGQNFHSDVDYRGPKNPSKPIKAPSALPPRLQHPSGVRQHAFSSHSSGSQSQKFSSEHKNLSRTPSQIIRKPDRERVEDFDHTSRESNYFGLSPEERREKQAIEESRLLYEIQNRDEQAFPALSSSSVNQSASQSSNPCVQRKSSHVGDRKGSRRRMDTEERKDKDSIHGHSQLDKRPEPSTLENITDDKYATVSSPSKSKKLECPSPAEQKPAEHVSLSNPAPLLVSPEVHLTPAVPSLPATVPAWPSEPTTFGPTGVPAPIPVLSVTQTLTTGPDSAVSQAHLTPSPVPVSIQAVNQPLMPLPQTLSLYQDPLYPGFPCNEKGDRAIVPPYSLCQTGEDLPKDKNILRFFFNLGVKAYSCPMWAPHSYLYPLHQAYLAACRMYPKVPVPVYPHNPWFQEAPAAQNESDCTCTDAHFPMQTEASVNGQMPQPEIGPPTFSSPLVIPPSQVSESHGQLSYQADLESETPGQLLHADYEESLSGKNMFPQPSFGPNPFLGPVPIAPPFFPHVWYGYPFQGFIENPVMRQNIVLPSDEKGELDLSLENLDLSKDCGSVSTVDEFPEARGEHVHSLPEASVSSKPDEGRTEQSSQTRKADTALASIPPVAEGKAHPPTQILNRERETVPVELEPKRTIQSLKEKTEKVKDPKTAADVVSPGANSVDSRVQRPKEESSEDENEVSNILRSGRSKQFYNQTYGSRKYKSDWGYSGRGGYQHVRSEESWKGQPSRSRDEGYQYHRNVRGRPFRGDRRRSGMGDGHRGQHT
Method in brief: as §1

[9] = target: T5, OTUD5 (UniProt Q96G74)
T5 sequence (whole entry): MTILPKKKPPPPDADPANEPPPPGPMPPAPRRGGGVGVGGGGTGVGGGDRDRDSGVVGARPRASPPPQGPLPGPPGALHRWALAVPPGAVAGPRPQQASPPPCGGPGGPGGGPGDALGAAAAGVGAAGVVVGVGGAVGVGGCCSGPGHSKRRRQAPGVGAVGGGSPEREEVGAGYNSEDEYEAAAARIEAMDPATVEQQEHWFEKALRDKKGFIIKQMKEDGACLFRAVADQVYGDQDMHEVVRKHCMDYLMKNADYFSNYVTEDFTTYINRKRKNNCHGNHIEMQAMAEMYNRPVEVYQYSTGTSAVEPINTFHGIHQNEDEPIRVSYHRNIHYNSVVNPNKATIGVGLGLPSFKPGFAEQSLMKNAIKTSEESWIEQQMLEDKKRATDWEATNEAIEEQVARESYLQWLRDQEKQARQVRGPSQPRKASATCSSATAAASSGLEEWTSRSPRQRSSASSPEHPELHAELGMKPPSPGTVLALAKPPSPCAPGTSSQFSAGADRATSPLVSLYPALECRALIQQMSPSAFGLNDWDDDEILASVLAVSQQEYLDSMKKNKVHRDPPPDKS
Method in brief: as §1

Measured: log2 ratio of Biotin-Ahx-Ub-VS probe labelling

O=C(CCl)N(C1CCCC1)C1CCS(=O)(=O)C1 (centres undefined)
inactive: [1] 0.338 | [2] -0.109 | [3] -0.0673 | [4] -0.335 | [5] 0.00604 | [6] 0.169 | [7] -0.343 | [8] 0.0168 | [9] -0.379

From the supplement of paper PMC11732987, “Enantioselective OTUD7B fragment discovery through chemoproteomics screening and high-throughput optimisation” (Communications Chemistry, 2025)
